According to PubChem BioAssay (EPA / NIEHS):
Inconclusive results are not listed. Calls of active or inactive are those of the source. Rule for the calls: active = hit-call score of the fitted dose curve at least 0.9, where 1 is the maximum; inconclusive = response in the unintended direction; inactive = score below 0.9.

target: AR (gene 367) (UniProt P10275); experiment: ACEA_AR_agonist_80hr: ACEA Biosciences xCELLigence Real-Time Cell Analysis on Androgen Receptor Agonism for Proliferation (AID 2283783);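 note: hits increase impedance growth signal above DMSO baseline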
Summary of the method: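 Real-time cell-growth kinetics were recorded by electrode impedance in 22Rv1 cells exposed to test chemicals up to 100 uM final; the 80 h timepoint served as the readout, fitted upward relative to DMSO controls, in biological duplicate.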

Sequence of AR (gene 367) (P10275 whole entry, looked up): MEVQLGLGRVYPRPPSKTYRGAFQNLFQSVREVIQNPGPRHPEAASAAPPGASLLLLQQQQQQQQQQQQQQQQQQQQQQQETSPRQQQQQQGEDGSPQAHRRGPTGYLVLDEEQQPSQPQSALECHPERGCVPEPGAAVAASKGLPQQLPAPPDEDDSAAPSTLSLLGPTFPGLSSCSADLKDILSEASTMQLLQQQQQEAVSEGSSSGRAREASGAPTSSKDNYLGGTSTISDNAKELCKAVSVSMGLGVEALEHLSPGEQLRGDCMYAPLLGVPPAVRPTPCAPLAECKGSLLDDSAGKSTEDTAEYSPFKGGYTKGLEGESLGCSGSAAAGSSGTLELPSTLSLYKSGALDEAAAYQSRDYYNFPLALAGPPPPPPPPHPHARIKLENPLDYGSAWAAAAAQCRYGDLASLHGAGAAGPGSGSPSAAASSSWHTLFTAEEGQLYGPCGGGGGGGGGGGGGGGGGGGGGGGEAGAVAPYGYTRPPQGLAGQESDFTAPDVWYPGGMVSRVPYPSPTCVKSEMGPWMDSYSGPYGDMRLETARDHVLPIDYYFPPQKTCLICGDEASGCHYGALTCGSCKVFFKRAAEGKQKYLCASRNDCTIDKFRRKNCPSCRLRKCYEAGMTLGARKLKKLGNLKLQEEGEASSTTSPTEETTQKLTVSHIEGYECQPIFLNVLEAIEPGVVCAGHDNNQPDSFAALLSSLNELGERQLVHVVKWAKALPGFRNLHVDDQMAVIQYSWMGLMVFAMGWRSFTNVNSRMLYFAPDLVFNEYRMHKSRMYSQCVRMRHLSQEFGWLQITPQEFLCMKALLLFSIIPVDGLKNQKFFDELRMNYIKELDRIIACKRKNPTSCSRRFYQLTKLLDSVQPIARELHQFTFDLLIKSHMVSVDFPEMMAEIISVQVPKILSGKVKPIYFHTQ

Compound	outcome	AC50
COC(=O)Nc1nc2ccccc2[nH]1	inactive	–
CC(C)(OOC(C)(C)c1ccccc1)c1ccccc1	inactive	–
C[C@]12C=CC3=C4CCC(=O)C=C4CC[C@H]3[C@@H]1CC[C@@H]2O	–	0.000293 µM (active)

tested on: not listed separately; experiment: STM_H9_NormalizedViability: Cytotoxicity Assessment at 120 hours in the Stemina devTOX quickPredict H9 human embryonic stem cell (hESC)-based Assay (AID 2283784)
Summary of the method: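 CellTiter-Fluor RFU, background-subtracted, expressed relative to 0.1% DMSO neutral control by plate. Pluripotent H9 cells; treatment with daily re-dosing. Plates carried 1uM methotrexate (positive) and 5 nM methotrexate (negative) references.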

Compound	AC50	outcome
CCCCOC(=O)c1ccccc1C(=O)OCc1ccccc1	34 µM (active)	–
Clc1ccc(C(c2ccc(Cl)cc2)C(Cl)(Cl)Cl)cc1	–	inactive
CO[C@@H]1[C@H](OC(=O)NC(=O)CCl)CC[C@]2(CO2)[C@H]1[C@@]1(C)O[C@@H]1CC=C(C)C	0.0978 µM (active)	–
CC(C)(C)C(O)(CCc1ccc(Cl)cc1)Cn1cncn1 (stereo not drawn)	78.7 µM (active)	–
COC(=O)Nc1nc2ccccc2[nH]1	–	inactive
CCCCCCCCCCCCCN1CC(C)OC(C)C1 (stereo not drawn)	–	inactive
Cc1ccc(N)cc1	40.9 µM (active)	–
O=[N+]([O-])c1ccc(Oc2ccc(Cl)cc2Cl)cc1	77 µM (active)	–
CCCCCCCCn1sccc1=O	47.7 µM (active)	–
CCC[CH2][Sn]([Cl])([CH2]CCC)[CH2]CCC	0.642 µM (active)	–
